A short description of test [1]: blockers of polyQ-driven CASP3 activation – cell-based (AID 1583). To be noted: polyglutamine-induced caspase-3 activation, cell assay; stronger effect = higher value;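 tested at 10 µM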.
A short description of test [2]: yeast 75Q aggregation reduction – 75Q-TubU reporter (AID 1593). As to conditions: Yeast 75Q polyglutamine aggregation reporter.
Test [3] can be described thus: restoration of touch response, mutant HTT neurons – whole organism, C. elegans mechanosensory neurons, N-terminal huntingtin (AID 1599). As to conditions: C. elegans polyQ-huntingtin mechanosensory neurons, stronger effect = higher value.
Test [4] in a line: blockers of cytochrome c efflux from mitochondria – biochemical, purified mitochondria (AID 1603).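 Also: mouse liver mitochondria challenged with calcium chloride; signal normalized to the plate average as 100%.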 As to conditions: stronger effect = lower value.
The nature of test [5]: polyglutamine aggregate formation blockers (AID 1604). To be noted: polyglutamine-induced protein aggregation inhibition assay; stronger effect = higher value; tested at 2.5 µM.
Test [6] is described as follows: glutamate transport activators, MN-1 cells, MN-1 cell line (AID 1612).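 Also: tested at 1 µM final; 0% = mean of DMSO vehicle wells on each plate; positive means more glutamate uptake than control and negative means less.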 As to conditions: MN-1 motor neuron cells, stronger effect = higher value.
Test [7] is described as follows: GFP-Q80 aggregate reduction, neuronal-like cells, cell-based, NGF-treated PC12, GFPQ80 (AID 1614).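 Also: lower means fewer inclusions and 0 means no inclusions at all.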 To be noted: PC12 NGF-treated GFP-polyQ80 inclusion reduction.
Test [8] in a line: 75Q-TubH aggregate inhibition, S. cerevisiae, yeast (AID 1616). To be noted: S. cerevisiae 75Q-TubH polyglutamine aggregation suppression; stronger effect = higher value.
The nature of test [9]: P. berghei load reduction in hepatocytes – cell-based, HepG2, luciferase luminescence, HepG2 viability, primary screen (AID 624349).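 Also: 100% = mean of DMSO negative control wells on the same plate.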 To be noted: P. berghei liver stage in HepG2, luciferase luminescence, concentration not given here; parasite load remaining: stronger effect = lower value; viability: measured here: HepG2 viability without parasites.
Test [10] concerns the target 6-phosphogluconate dehydrogenase, decarboxylating (Homo sapiens) (UniProt P52209). As to the kind of experiment: inhibition of human phosphogluconate dehydrogenase – biochemical, recombinant enzyme, NADPH absorbance, primary screen (AID 1159550;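 active = at least 20% inhibition of 6-phosphogluconate dehydrogenase activity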). To be noted: recombinant 6PGD, NADPH absorbance 341 nm; at 10 µM; stronger effect = higher value.
The nature of test [11]: EMT-state selective cytotoxicity in co-culture – imaging, PC-3E GFP, TEM4-18 mCherry, primary screen (AID 1345086;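 active = compounds killing one labelled cell type while sparing the other, by normalised counts and ratio limits, not self-fluorescent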;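 as to all read-outs here: cells exposed to compound for 72 h before imaging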;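 as to red/green cell ratio (normalised): normalised mesenchymal count divided by normalised epithelial count so high means epithelial killing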). To be noted: PC-3E GFP / TEM4-18 mCherry co-culture, imaging cell counts, at 1 µM; for red/green cell ratio (normalised): actives lie on both sides, counts scaled to control wells, 1 = unselective.
Test [12] is described as follows: viability loss with induced miR-34 in A549 – imaging, A549 dox-inducible miR-34, nuclei and caspase counts, primary screen (AID 1347080;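 active = compounds whose cell count with miR-34 switched on is under 0.7 times the count with it off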). As to conditions: A549 miR-34 inducible, Hoechst nuclei count, 48 h.
Test [13] has as its target NAD(+) hydrolase SARM1 (Homo sapiens) (UniProt Q6SZW1). The experiment in a line: blocking NAD cleavage by SARM1 SAM-TIR – cell lysate, NAD-Glo luminescence (AID 1508614;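 active = compound whose remaining NAD level is above about 45 nM, limit read from the data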;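 also: higher remaining NAD means stronger inhibition of SARM1 NADase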). To be noted: SAM-TIR HEK293T lysate NADase, at 1 µM, stronger effect = higher value.
Test [14] addresses Mitogen-activated protein kinase 7 (Homo sapiens) (UniProt Q13164). As to the kind of experiment: Gal4-ERK5 driven luciferase induction – cell-based, HTS, primary screen (AID 1508626;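 active = luciferase signal above three times the same-plate solvent-only control wells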;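 also: luciferase driven by Gal4-ERK5 fusion binding five Gal4 sites before minimal TATA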). As to conditions: HeLa Gal4-ERK5 transactivation, 18 h, at 5 µM, stronger effect = higher value.
Test [15] can be described thus: MELAS cybrid and Rieske KO viability enhancers – cell-based, MELAS cybrids, Rieske KO mouse fibroblasts, CellTiter-Glo, primary screen (AID 1508586;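 active = mean z-score across replicates of 1.96 or higher in either the MELAS or the Rieske mutant cell line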;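 also: z relative to plate mean and SD of compound and empty wells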). As to conditions: low glucose.
Test [16] in a line: compounds altering circadian rhythm period length – cell-based, LOPAC library, luminescence reporter (AID 2774; call rule not given here;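 also: values are relative to mean of DMSO wells on each plate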). To be noted: circadian reporter cells, at 7 µM, actives lie on both sides.
Test [17] can be described thus: compounds altering viability of human ES cells (AID 493140; call rule not given here;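 also: cells exposed to compounds for four days before counting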). As to conditions: human embryonic stem cell survival screen; stronger effect = higher value.
Test [18] is described as follows: blockers of cellular phospholipid synthesis – cell-based, LOPAC library, screen 4, primary screen (AID 1347384; call rule not given here). To be noted: animal cells, phospholipid biosynthesis inhibition screen; at 10 µM.
Test [19] is described as follows: galactose survival enhancers in mitochondrial complex I cybrids – cell-based, galactose medium, ATP luminescence, primary screen (AID 1645843;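 active = z-score of at least 1.8 in each of two replicates, scored against plate mean and spread of sample wells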;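 also: positive z means more ATP and so rescue of galactose-driven cybrid death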). To be noted: complex I mutant cybrid cells, 72 h, stronger effect = higher value.
Setting [20] is: measured here: epithelial PC-3E GFP cell survival.
Setting [21] is: measured here: mesenchymal TEM4-18 mCherry cell survival.
Setting [22] is: stronger effect = lower value, cell number ratio, induced over uninduced.
Where [23] appears, read: measured here: relative caspase fold change +Dox/-Dox.
Where [24] appears, read: measured here: total cells with miR-34 induction, stronger effect = lower value.
Where [25] appears, read: measured here: total cells without miR-34 induction.
Where [26] appears, read: MELAS cybrid survival, CellTiter-Glo 48 h, stronger effect = higher value.
Setting [27] is: Rieske KO mouse fibroblast survival, CellTiter-Glo 72 h.

SMILES strings stand for the structures. Values joined by “and” are separate entries in the source; they are usually repeats but may differ in a detail not shown here. Equal entries are not always repeated. For part of these data: Potency and affinity values are given separately. Active and inactive are the calls of the source. Rule as the data show it, unless noted: active = parasite load remaining mostly below about 12% (no sharp cut-off); inactive = mostly above about 10%.

Sequence of Mitogen-activated protein kinase 7 (Homo sapiens) (Q13164 whole entry, looked up, the tested form may be a part): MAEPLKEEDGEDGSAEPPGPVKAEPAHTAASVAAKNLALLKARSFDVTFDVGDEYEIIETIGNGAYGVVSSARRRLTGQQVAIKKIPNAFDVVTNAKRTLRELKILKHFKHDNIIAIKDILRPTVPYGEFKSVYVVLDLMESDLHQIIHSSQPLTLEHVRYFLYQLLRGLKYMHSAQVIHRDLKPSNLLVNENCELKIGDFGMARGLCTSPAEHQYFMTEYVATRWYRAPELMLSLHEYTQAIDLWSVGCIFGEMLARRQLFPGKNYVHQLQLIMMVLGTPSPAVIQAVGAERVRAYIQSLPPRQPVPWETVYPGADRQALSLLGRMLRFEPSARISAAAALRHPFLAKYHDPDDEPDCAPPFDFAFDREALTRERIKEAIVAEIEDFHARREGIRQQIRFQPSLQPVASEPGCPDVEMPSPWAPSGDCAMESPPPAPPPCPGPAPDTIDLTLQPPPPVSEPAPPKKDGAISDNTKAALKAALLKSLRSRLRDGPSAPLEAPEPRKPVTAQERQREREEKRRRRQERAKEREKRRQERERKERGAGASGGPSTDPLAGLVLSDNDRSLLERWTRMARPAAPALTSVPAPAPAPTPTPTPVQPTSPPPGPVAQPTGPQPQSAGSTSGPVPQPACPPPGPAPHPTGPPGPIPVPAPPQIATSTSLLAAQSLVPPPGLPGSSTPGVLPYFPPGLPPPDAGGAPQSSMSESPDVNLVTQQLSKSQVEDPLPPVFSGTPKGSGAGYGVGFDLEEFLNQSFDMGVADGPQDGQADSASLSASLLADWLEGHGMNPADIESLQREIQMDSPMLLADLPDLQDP
Sequence of 6-phosphogluconate dehydrogenase, decarboxylating (Homo sapiens) (P52209 whole entry, looked up): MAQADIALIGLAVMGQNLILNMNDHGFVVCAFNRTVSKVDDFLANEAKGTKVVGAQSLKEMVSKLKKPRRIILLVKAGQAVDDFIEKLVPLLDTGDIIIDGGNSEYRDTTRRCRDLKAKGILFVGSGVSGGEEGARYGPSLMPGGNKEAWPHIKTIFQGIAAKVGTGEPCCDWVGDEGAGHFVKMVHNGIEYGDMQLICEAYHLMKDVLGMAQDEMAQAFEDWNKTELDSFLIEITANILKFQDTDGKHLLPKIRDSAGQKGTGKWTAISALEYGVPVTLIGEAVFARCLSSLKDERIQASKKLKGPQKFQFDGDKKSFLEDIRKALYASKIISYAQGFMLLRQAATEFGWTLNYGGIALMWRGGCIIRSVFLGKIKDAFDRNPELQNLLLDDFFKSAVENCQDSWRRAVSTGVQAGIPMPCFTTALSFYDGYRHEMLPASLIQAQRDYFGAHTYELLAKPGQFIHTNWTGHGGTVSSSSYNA
Sequence of NAD(+) hydrolase SARM1 (Homo sapiens) (Q6SZW1 whole entry, looked up, the tested form may be a part): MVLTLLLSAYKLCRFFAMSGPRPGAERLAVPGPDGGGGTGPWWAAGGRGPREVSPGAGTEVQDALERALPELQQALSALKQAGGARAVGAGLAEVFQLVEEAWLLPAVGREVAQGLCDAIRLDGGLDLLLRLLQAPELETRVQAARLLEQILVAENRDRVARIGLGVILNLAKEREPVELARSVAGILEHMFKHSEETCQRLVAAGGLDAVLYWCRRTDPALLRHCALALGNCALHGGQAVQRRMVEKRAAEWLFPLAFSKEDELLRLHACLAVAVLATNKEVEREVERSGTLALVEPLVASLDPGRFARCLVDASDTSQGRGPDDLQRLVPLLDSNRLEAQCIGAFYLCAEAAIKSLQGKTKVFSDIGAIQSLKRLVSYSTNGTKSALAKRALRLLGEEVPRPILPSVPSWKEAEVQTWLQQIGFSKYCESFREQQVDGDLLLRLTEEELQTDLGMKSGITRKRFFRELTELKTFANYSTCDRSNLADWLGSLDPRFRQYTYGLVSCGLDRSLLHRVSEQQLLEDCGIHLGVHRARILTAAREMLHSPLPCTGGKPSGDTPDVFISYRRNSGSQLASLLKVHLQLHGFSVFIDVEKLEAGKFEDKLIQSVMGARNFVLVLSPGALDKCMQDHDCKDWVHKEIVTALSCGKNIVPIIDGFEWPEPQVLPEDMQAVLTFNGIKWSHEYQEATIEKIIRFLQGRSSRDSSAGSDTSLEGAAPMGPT

As for `OCc1ccccc1O[C@@H]1O[C@H](CO)[C@@H](O)[C@H](O)[C@H]1O`, the inhibition in [1] was -10.9%; in test [10], 16.9% (inactive). Moreover, the score in test [2] amounted to 1.23. In test [3], the rescue above control is -13.2. In addition, in test [4], the cytochrome c release ratio was found to be 0.94. In addition, the inhibition of aggregation in test [5] came to 25.2%. Also, the glutamate uptake change in test [6] is -4.1%. In test [7], the inclusion score was found to be 2. Further, the aggregation suppression score in [8] turned out to be 1.3. Besides, the parasite load remaining in [9] was 107% (inactive) and 32.5% (inactive). In addition, the viability in [9] is 66.8% and 91.3%. For the same compound, the red/green cell ratio (normalised) in test [11] is 0.91 (inactive). Further, the normalised cell number was determined as 0.63 in test [11] (setting [20]) and 0.57 in [11] (setting [21]). Moreover, the fold change in [12] (setting [22]) is 0.934 (inactive); in test [12] (setting [23]), 2.93. For the same compound, the cell count in [12] (setting [24]) came to 12100; in [12] (setting [25]), 13000. For the same compound, the remaining NAD in test [13] was 10 nM (inactive). For the same compound, in test [14], the luciferase signal is 72 AU (inactive).
Regarding `OCC(O)C(O)C(O)CO` (stereo not drawn), the inhibition in test [10] was -9.83% (inactive). Also, in test [11], the red/green cell ratio (normalised) was 1.02 (inactive) and 0.91 (inactive). Further, the normalised cell number is 0.96 and 1.18 in [11] (setting [20]); 0.97 and 1.07 in test [11] (setting [21]). The fold change in test [12] (setting [22]) was 0.884 (inactive); in [12] (setting [23]), 0.816. Moreover, the cell count in [12] (setting [24]) is 9100; in test [12] (setting [25]) it was 10300. Further, the z-score in test [15] (setting [26]) is -0.33 (inactive); in test [15] (setting [27]), 0.446. Further, the luciferase signal in [14] is 36 AU (inactive).
On to `CCn1nc(C(=O)O)c(=O)c2cc3c(cc21)OCO3`, for which the inhibition in [1] is 20.5%; in test [10], 6.67% (inactive). In addition, the score in [2] was 0.7. For the same compound, in [3], the rescue above control was 3.16. In addition, the cytochrome c release ratio in [4] is 0.93. Further, the inhibition of aggregation in test [5] was 18.2%. Further, the glutamate uptake change in test [6] is -5.25%. Besides, the inclusion score in test [7] amounted to 2. Moreover, in [8], the aggregation suppression score came to 0.697. For the same compound, in test [16], the period change is 0.04 h (inactive). Further, the survival in test [17] is 2.42 (inactive). Also, the parasite load remaining in test [9] is 87.3% (inactive) and 66.8% (inactive). In test [9], the viability is 99.6% and 76.9% and 91.7%. Besides, in [11], the red/green cell ratio (normalised) was 1.25 (inactive). In addition, the normalised cell number was 1.11 in test [11] (setting [20]) and 1.38 in test [11] (setting [21]). Besides, the fold change is 0.983 (inactive) and 0.931 (inactive) and 0.893 (inactive) in test [12] (setting [22]); 1.81 and 0.999 and 1.16 in test [12] (setting [23]). Moreover, the cell count in test [12] (setting [24]) is 10100 and 8650 and 10900; in test [12] (setting [25]), 10300 and 9290 and 12200. For the same compound, the call in test [18] was inactive. Further, the z-score in [15] (setting [26]) was -0.474 (inactive); in test [15] (setting [27]) it was -0.663; in test [19], 0.215 (inactive). Besides, the remaining NAD in [13] is 10 nM (inactive). In test [14], the luciferase signal was 32 AU (inactive).
For `CCC(c1ccc(O)cc1)C(CC)c1ccc(O)cc1` (stereo not drawn), the inhibition in test [1] is 87.7%; in test [10], -4.21% (inactive). The same compound gave a score in [2] of -0.18. Moreover, the rescue above control in test [3] was 0. Moreover, the cytochrome c release ratio in [4] came to 0.95. Besides, the inhibition of aggregation in [5] is 62%. Besides, the glutamate uptake change in test [6] is -7.89%. For the same compound, the aggregation suppression score in test [8] is -0.0418. The survival in test [17] was 2.75 (inactive). Further, the parasite load remaining in test [9] is 53.4% (inactive) and 65.7% (inactive). Further, the viability in [9] was 91.5% and 76.1%. Also, the red/green cell ratio (normalised) in test [11] is 0.99 (inactive). For the same compound, the normalised cell number in [11] (setting [20]) was 1.08; in test [11] (setting [21]), 1.07. In addition, the fold change in [12] (setting [22]) was 0.875 (inactive) and 0.921 (inactive); in test [12] (setting [23]) it was 1.39 and 0.838. The cell count in test [12] (setting [24]) is 8210 and 9640; in test [12] (setting [25]), 9390 and 10500. Moreover, the z-score in test [15] (setting [26]) is -0.359 (inactive) and -2.3 (inactive); in test [15] (setting [27]) it was 0.432 and -0.759. Besides, the luciferase signal in test [14] is 40 AU (inactive).

(Values after PubChem BioAssay.)
